# From PubChem BioAssay (Tox21)
# Inconclusive results are not listed. Where a call stands in place of a potency, no number is given. Values without a mark were called inactive. Activity calls are given as the source filed them. Calls follow the shape of the dose curve; as a rule, active = well fitted cell-killing curve with a large enough effect in the repeat runs; inconclusive = weak or mixed curves, or effect the other way; inactive = flat fitted curve, though single readings scatter.
# Experiment: qHTS assay to identify small molecule antagonists of the androgen receptor (AR) signaling pathway using the MDA cell line - cell viability counter screen (AID 743041; also: nearly all actives have a fitted effect of over 45% in size)
# Settings: MDA-kb2 viability, CellTiter-Fluor, 16 h, cells co-treated with R1881 androgen agonist; series mostly up to 70.3 µM
# Excerpt: National Center for Advancing Translational Sciences [NCATS]
# NIH Chemical Genomics Center [NCGC]
# U.S. Environmental Protection Agency [EPA]
# National Institutes of Environmental Health Sciences [NIEHS]
# National Toxicology Program [NTP]
# U.S. Food and Drug Administration [FDA]
# Androgen receptor (AR), a nuclear hormone receptor, plays a critical role in AR-dependent prostate cancer and other androgen related diseases. Endocrine disrupting chemicals (EDCs) and their interactions with steroid hormone receptors like AR may cause disruption of normal endocrine function as well as interfere with metabolic homeostasis, reproduction, developmental and behavioral functions. To identify the compounds that inhibit AR signaling, MDA-kb2 AR-luc cell line (from ATCC, deposited by Wilson et al.) was used to screen the Tox21 10K compound library. MDA-kb2 AR-luc cell line is human breast carcinoma cell line that was stably transfected with a luciferase reporter gene under control of the MMTV promoter containing response elements for both androgen receptor (AR) and glucocorticoid receptor (GR). The cytotoxicity of the Tox21 compound library against the MDA-kb2 AR-luc cell line was tested in parallel by measuring the cell viability using CellTiter-Fluor assay (Promega, Madison, WI) in the same wells.
# Tox21 Assay Protocol Summary:
# MDA-kb2 AR-luc cells were dispensed at 3,000 cells/4 uL/well of culture medium into white wall/solid-bottom 1536-well plates using a Multidrop Combi (ThermoFisher Scientific, Waltham, MA) dispenser. After the assay plates were incubated at a 37C and 0% CO2 for 5 hr, 23 nL of compounds dissolved in DMSO, positive controls or DMSO only was transferred to the assay plate by a Pintool station (Kalypsys, San Diego, CA), followed by addition of 1 uL of agonist (R1881) in culture medium using a Bioraptr Flying Reagent Dispenser (FRD) workstation (Beckman Coulter, Indianapolis, IN, USA). The plates were incubated at a 37C and 0% CO2 for 16 h. After 15.5 h incubation, 1uL of CellTiter-Fluor reagent (Promega) was added using a Bioraptr FRD to each plate for measuring cytotoxicity. The fluorescence intensity was quantified on a ViewLux plate reader (PerkinElmer, Shelton, CT) following 30 min incubation at 37C and 0% CO2.
# Potency is read from the fitted curve at half-maximal effect.
Compound,Potency,"viability change, negative = cytotoxic"
O=C(O)CCCCCCNC1c2ccccc2CCc2ccccc21,inactive,–
CCCCN(CCCC)C(=S)S,inactive,–
c1cc[n+]2c(c1)-c1cccc[n+]1CC2,inactive,–
C#CC1(O)CCCCC1,inactive,–
ClC1(Cl)C2(Cl)C3(Cl)C4(Cl)C(Cl)(Cl)C5(Cl)C3(Cl)C1(Cl)C5(Cl)C24Cl (stereo not given),inactive,–
CC(=O)O.CC(=O)O.CC(=O)O.CC(=O)O.CC(=O)O.CC(=O)O.CC(=O)O.O.O.[Cr].[Cr].[Cr],inactive,–
O.O.O.O.O.O.O.O=S(=O)([O-])[O-].[Co+2],inactive,–
C[C@H]1[C@H](c2ccc(Cl)cc2)SC(=O)N1C(=O)NC1CCCCC1,inactive,–
CC(C)Br,inactive,–
N#CCCl,inactive,–
CSC(=O)c1c(C(F)F)nc(C(F)(F)F)c(C(=O)SC)c1CC(C)C,inactive,–
CCN(CC)CCc1c[nH]c2ccccc12,inactive,–
CC(C)N(C(=O)SC/C(Cl)=C/Cl)C(C)C,inactive,–
C=CCOC(=O)c1ccccc1N,inactive,–
CC(Cc1ccc(OCC(=O)O)cc1)NCC(O)c1csc(C(F)(F)F)n1 (stereo not given),inactive,–
[O-][Cl+3]([O-])([O-])O,inactive,–
S=C=NCCc1ccccc1,inactive,–
O=[N+]([O-])c1ccccc1-c1ccccc1,inactive,–
O=C(Nc1ccc(F)cc1F)c1cccnc1Oc1cccc(C(F)(F)F)c1,inactive,–
Cc1ccn2nc(S(=O)(=O)Nc3c(F)cccc3F)nc2n1,inactive,–

Compound,Potency,"viability change, negative = cytotoxic"
N#CSCc1ccccc1,inactive,–
CCC(OC(C)=O)C(CC(C)NC)(c1ccccc1)c1ccccc1 (stereo not given),27.5 µM (active),–
Cc1cc2c3c(c1)C(c1ccccc1)=N[C@@H](NC(=O)c1ccncc1)C(=O)N3CC2,inactive,–
Cc1ccc2cc3c(ccc4ccccc43)c3c2c1CC3,inactive,–
O=Cc1ccccc1,inactive,–
N#Cc1ccc(N(CC(N)=O)CC(F)(F)F)cc1C(F)(F)F,inactive,–
CC(C)c1c(CN(C)C(C)Cc2ccccc2)n(C)n(-c2ccccc2)c1=O (stereo not given),inactive,–
C#CCO,inactive,–
CC(=O)[O][Sn]([c]1ccccc1)([c]1ccccc1)[c]1ccccc1,5.45 µM (active),–
O=S1OCC2C(CO1)C1(Cl)C(Cl)=C(Cl)C2(Cl)C1(Cl)Cl (stereo not given),inactive,–
Clc1ccc(C(Cl)(Cl)Cl)cc1Cl,inactive,–
Fc1ccc(C(OCCN2CCN(CCCc3ccccc3)CC2)c2ccc(F)cc2)cc1,21.1 µM (active),–
CC(Cc1ccc2c(c1)OCO2)NO (stereo not given),inactive,–
O=NN(CCO)CCO,inactive,–
C=Cc1cccc(CCl)c1,inactive,–
CC(=O)[O-].CC(=O)[O-].CC(=O)[O-].[Sb+3],–,-11.1% [at 8.47 µM]
BrCCCBr,inactive,–
CC(Cc1ccc(O)cc1)NCC(O)c1cc(O)cc(O)c1 (stereo not given),inactive,–
S=C=Nc1ccccc1,inactive,–
O=C(N[C@@H]1N=C(c2ccccc2F)c2cccc3c2N(CC3)C1=O)c1cc2ccccc2[nH]1,inactive,–
